Bioassay records as filed in PubChem BioAssay.
Nrf2 inh: Nrf2 pathway inhibition. Potency, µM (titrated, usually from 46 µM), for inactives: top-dose activity change, negative = inhibition, hits mostly inhibitors. hit rate 2.1% among 360,000. AID 504444. A549 ARE-Fluc reporter, luciferase luminescence, 18-24 h; note: potency is the fitted concentration of half-maximal effect; nearly all actives have a fitted effect of over 60% in size
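A549 ARE_Fluc cells (5000/well, 5% FBS OPTI-MEM) pre-incubated 2 h, then treated with compounds 18-24 h at 37C/5% CO2 in concentration-response. CellTiter-Fluor viability read first; BugLite luciferase luminescence after 15 min at room temperature gives Nrf2 activity.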
KB-3-1 cytotox: kills parental KB-3-1 adenocarcinoma cells; KB-3-1 viability, CellTiter-Glo ATP luminescence, 72 h; Potency, µM (series often up to 46.1 µM), actives largely listed as cytotoxic; AID 1347075; hit rate 1.4% among 400,000; note: potency is the fitted concentration of half-maximal effect; nearly all actives have a fitted effect of over 60% in size
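Screening of KB-3-1 cells (DMEM, 10% FBS, phenol-red free) ran from lowest to highest compound concentration; after 72 h at 37 °C viability was read luminescently and curves fitted.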
PI4K2A inh: PI4K2A (human) kinase inhibition. Q9BTU6. purified PI4K2A, ADP-Glo luminescence, 1 h; stronger effect = lower value. hit rate 0.13% among 420,000. activity change, negative = inhibition, % at 76.9 µM; in the data active = activity change below about -50%; inconclusive = mostly about -30% to -49%;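 note: -100% = wells without enzyme as full effect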
Target sequence (Q9BTU6 whole entry, looked up): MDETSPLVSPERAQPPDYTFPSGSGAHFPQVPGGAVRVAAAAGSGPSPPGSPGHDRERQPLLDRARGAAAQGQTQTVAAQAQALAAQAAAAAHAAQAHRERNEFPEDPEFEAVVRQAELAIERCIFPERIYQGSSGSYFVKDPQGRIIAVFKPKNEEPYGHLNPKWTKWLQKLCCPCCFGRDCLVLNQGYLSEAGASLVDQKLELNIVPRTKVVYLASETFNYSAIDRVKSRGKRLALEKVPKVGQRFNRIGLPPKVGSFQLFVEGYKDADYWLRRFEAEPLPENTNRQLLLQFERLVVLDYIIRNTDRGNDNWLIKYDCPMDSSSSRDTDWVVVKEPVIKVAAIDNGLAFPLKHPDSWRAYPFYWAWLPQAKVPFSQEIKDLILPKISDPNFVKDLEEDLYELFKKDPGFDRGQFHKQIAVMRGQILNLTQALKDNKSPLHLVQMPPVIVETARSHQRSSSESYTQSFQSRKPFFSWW
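ADP-Glo luminescence measured ADP generated by PI4K2A enzyme (4 ug/mL before mixing) with 1.2 mM PI substrate (pre-mix) and 300 microM ATP (pre-mix). Tris pH7.5 buffer with MgCl2, Triton X-100; 1 h reaction at ambient temperature.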
A549 tox: counter-screen for Nrf2 inhibitors: cytotoxicity in A549 cells; hit rate 0.16% among 390,000; AID 504648; A549 ARE-Fluc cells, CellTiter-Fluor viability, 18-24 h; Potency, µM (titrated, usually from 46 µM), without a hit: at the top dose activity change, negative = cytotoxicity, most hits filed as inhibitors; note: potency is the fitted concentration of half-maximal effect
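A549 ARE-Fluc cells in 5% FBS OPTI-MEM, 5000 cells/well, rested 2 h then exposed to compounds in concentration-response for 18-24 h at 37 °C. Viability by CellTiter-Fluor fluorescence (Ex 405/Em 525) after 30 min; luciferase luminescence (BugLite, 15 min, RT) read afterwards.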
Giardia killer: kills Giardia lamblia. Giardia lamblia trophozoite viability. activity change, % at 7.66 µM, hits read low. hit rate 0.15% among 340,000; in the data active = activity change below about -80%; inconclusive = between about -30% and that limit;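 note: parasites exposed to compound for two days anaerobically before the ATP read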
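Each well holds 100 Giardia trophozoites and compound. After two days (48 hrs) at 37 deg C in anaerobic conditions, ATP is quantified by luminescence.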
KB-V1 MDR tox: kills drug-selected multidrug resistant KB-V1 cells | KB-V1 MDR cells viability, CellTiter-Glo, 72 h | Potency, µM (doses to about 46.1 µM), most hits filed as cytotoxic | hit rate 3.4% among 400,000 | AID 1347076; note: potency is the fitted concentration of half-maximal effect; nearly all actives have a fitted effect of over 60% in size
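Readout: CellTiter-Glo luminescence, 10 min after addition. Cells: KB-V1 MDR subline, 72 h at 37 degrees C with compound. Analysis: corrected, normalized data fitted to concentration-effect curves.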
Starred values were filed as active, the others as inactive; i = inactive; u = inconclusive; x = no result shown; [ ] = remark or other dose. Sampled rows, rich in hits. Any-hit rate of the full collection: about 5.7%. Unless noted, calls come from the whole dose curve; as a rule, active = well fitted curve in the direction sought with a large enough effect; inconclusive = small, poorly fitted or top-dose-only effect, or another doubt; inactive = no such curve, though single readings can be large; an effect the other way counts as inactive or inconclusive. Unless noted, % is set by controls: 0 for no effect and ±100 for the full control effect.

SMILES	Nrf2 inh	KB-3-1 cytotox	PI4K2A inh	A549 tox	Giardia killer	KB-V1 MDR tox
CC(/C=N/NC(=O)CSc1nc(C)cc(C)n1)=C\c1ccccc1	-28%	i	5	1%	16	u
Cc1ccc2c(c1)C1CS(=O)(=O)N(Cc3ccccc3)C(=O)N1C2 (configuration not stated)	x	x	-3	x	x	x
CCCCn1c(SCC(=O)Nc2cc(C(F)(F)F)cc(C(F)(F)F)c2)nnc1C(CC)N(C)C (configuration not stated)	13µM*	i	-1	u	11	15µM*
COc1ccc(/C=C/c2nccc3c2[nH]c2ccccc23)cc1	19%	i	x	1%	-22	i
CCCCn1c(SCC(=O)N2CCC(C)CC2)nc2ccsc2c1=O	-13%	i	-2	4%	-4	1.2µM*
COc1cccc(NC(=O)CN(C)C(=O)c2cccc(S(=O)(=O)N3CCN(c4ccccc4)CC3)c2)c1	u	i	-5	-1%	19	i
COc1cc(SC)ccc1C(=O)NCCOc1ccc(Cl)cc1	-17%	i	3	3%	-10	21µM*
O=C(Cn1c(=O)n(Cc2ccc(Cl)cc2)c(=O)c2cccnc21)Nc1ccccc1C(F)(F)F	6%	i	-9	-5%	x	i
Cc1ccsc1C(=O)OCC(=O)Nc1sccc1C(N)=O	6%	i	9	-10%	-3	18µM*
CCC(CN)=C(c1ccccc1)c1ccccc1	x	x	-1	x	x	x
COc1ccc(N=C2NN=C(c3ccc4c(c3)OCCO4)CS2)cc1	-27%	i	-8	-8%	-4	u
C=CCn1c(SCC(=O)C(C)(C)C)nnc1-c1ccc(Cl)cc1	x	x	1	x	x	x
C[C@H](CO)N1C[C@H](C)[C@H](CN(C)S(=O)(=O)c2cn(C)cn2)Oc2ccc(NC(=O)Nc3ccc(C(F)(F)F)cc3)cc2CC1=O	u	4.1µM*	0	-10%	13	u
N#CC1c2ccccc2-c2ccccc2N1C(=O)c1ccccc1 (configuration not stated)	x	u	7	x	x	15µM*
COc1cc(O)c(C(CC(=O)N2CC(C)OC(C)C2)c2ccc3c(c2)OCO3)c(OC)c1 (configuration not stated)	x	x	-3	x	x	x
Cc1ccc(/C=N/NC(=O)c2cc(-c3cccnc3)nc3ccccc23)cc1	u	2.9µM*	20	u	-10	2.9µM*
COC(=O)c1c(C(=O)OC)c(-c2ccc(Cl)c(Cl)c2)n2c1CCC2	18µM*	i	1	-3%[1.84 µM]	9	i
Cc1cc(NC(=O)c2cccs2)n(-c2nc3ccccc3[nH]2)n1	u	u	3	-27%	-29	u
CCCCc1c(-c2cccc(OC)c2)ncn1CCc1ccccc1OC	x	u	-9	x	x	12µM*
COC(=O)[C@]12CCCCC=C1N(Cc1ccc3c(c1)OCO3)C(=O)[C@H](CC(=O)NCc1cccc(C(F)(F)F)c1)C2	x	i	7	x	x	u
COc1ccc(NC(=O)c2oc3ccccc3c2NC(=O)C23CC4CC(CC(C4)C2)C3)c(OC)c1	0%	23µM*	4	-5%	x	i
CCOc1cccc(/C=N\NC(=O)c2cnccn2)c1O	x	x	-3	x	x	x
COc1ccccc1C(=O)Nc1ccc(S(=O)(=O)N2CCC(C)CC2)cc1	23µM*	u	1	-17%	8	u
N=C1SCC(=O)N1c1ccc(Cl)cc1	-1%	15µM*	-15	0%	10	u
COc1cccc(C(c2c(NC(=O)c3ccco3)sc(C)c2C)N2CCOCC2)c1 (configuration not stated)	-16%	23µM*	-2	0%	10	u
SMILES	Nrf2 inh	KB-3-1 cytotox	PI4K2A inh	A549 tox	Giardia killer	KB-V1 MDR tox
CCc1cc2c(=O)c(-c3cnn(-c4ccccc4)c3)c(C(F)(F)F)oc2c(CN(C)C)c1O	4%	i	-2	-1%	-19	1.8µM*
Cc1cc(C(=O)CSc2nc(N)cc(=O)[nH]2)c(C)n1-c1ccc(OC(F)F)cc1	18µM*	u	3	-18%	8	u
Cc1ccccc1C(=O)n1ccc2ccc(-c3ccc4ccn(Cc5ccc(C#N)cc5)c4c3)cc21	x	x	3	x	x	x
COc1ccc(OCc2cc(/C=N\NC(=O)c3ccccc3)ccc2OC)cc1	u	6.5µM*	3	-14%	1	u
Cc1cc2ncn(CCOc3ccccc3)c2cc1C	u	i	-2	3%	-11	23µM*
Brc1ccc(N=Nc2ccc3ccccc3n2)cc1	u	i	u	5%	-81*	u
COc1ccc(CCN2C(=O)C(Oc3ccccc3C)C2c2ccc3c(c2)OCO3)cc1 (configuration not stated)	u	i	0	-15%	-11	10µM*
COc1ccc(-c2nnc(SCC(=O)NN=C(C)c3cccc4ccccc34)n2-c2ccccc2)cc1	x	x	3	x	x	x
O=C(NC(=S)NCc1ccccc1)c1ccccc1	15%	i	0	-3%	-20	i
Cn1c2ccccc2c2ccc3c(c21)C(=O)C=CC3=O	-9%	u	-15	-25%	4	u
Cc1ccc(N2CCN(C(=O)c3c(C)oc4nc(C)nc(N5CCCC5)c34)CC2)c(C)c1	0%	x	0	-1%	x	x
CCOc1ccccc1-c1nc(-c2ccc(NC(=O)Cc3ccc(OC)cc3)cc2)no1	21µM*	i	-2	-28%	-3	i
CC(C)CNC(=S)NC(=O)c1ccc([N+](=O)[O-])cc1	x	i	-6	1%	2	i
COc1ccc(/C=C2\SC(N3CCc4ccccc4C3)=NC2=O)cc1OC	4%	u	u	-1%	53	12µM*
CC(=O)c1sc(=S)n(-c2ccccc2)c1C	3%	i	0	0%	-20	i
